# Reference: ChEMBL document CHEMBL3988442, “University of Dundee, Small-Polar-MMV Screening Library” (2021)
# How the values were obtained:
# [1] = molecular target: T1, Aspartate--tRNA(Asp/Asn) ligase (Mycobacterium tuberculosis (strain ATCC 25618 / H37Rv)) (UniProt P9WFW3); assay: Assay for Asp RNA synthetase-1 from Mycobacterium tuberculosis; format: functional; set-up: scale not given: direction of the effect not stated beside the values; conditions: 30 µM; further: in the data most compounds retested in dose-response had high values
# T1 sequence (whole entry): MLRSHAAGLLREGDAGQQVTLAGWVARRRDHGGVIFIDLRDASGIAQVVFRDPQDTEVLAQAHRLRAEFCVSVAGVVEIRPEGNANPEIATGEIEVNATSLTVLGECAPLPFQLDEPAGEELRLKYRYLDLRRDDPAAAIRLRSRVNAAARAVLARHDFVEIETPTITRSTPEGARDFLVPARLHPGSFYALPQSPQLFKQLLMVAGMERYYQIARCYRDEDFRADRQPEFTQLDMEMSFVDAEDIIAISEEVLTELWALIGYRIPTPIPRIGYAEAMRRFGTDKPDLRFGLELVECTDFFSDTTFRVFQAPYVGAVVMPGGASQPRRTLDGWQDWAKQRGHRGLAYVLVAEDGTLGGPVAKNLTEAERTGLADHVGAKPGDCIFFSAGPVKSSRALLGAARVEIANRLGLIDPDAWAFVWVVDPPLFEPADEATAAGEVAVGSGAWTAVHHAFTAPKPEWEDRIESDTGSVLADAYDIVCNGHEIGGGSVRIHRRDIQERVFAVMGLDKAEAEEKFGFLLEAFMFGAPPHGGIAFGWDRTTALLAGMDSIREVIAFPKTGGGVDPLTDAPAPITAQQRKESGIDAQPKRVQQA
# [2] = molecular target: Shiga toxin 2 (Escherichia coli O157:H7) (UniProt P09385+P09386); assay: E. coli 0.157:H7 Shiga Toxin SOP - stx2 screening assay; format: functional; set-up: scale not given: direction of the effect not stated beside the values; conditions: 30 µM
Compound,Percent Effect [1] [%],Percent Effect [2] [%]
CCOC1CCCN(C(=O)NCCc2ccn(-c3ccccc3)n2)C1 (centres undefined),0.577,12.9
Cc1csc(NC(=O)CN(C)CC2CCCN2c2cccnn2)n1 (centres undefined),3.48,-23.1
CN1CC(=O)N(c2cccnc2)CC12CCN(C(=O)c1cccnc1)C2 (centres undefined),4.16,-12
NS(=O)(=O)CCNC(=O)C1(c2ccc(Br)cc2)CC1,1.66,-28.2
Cn1c(NCC(O)c2ccc(F)cc2F)c(C#N)c(=O)n(C)c1=O (centres undefined),-5.91,-8.41
Cc1cc(C)n(C2CCCN(C(=O)C3=NN(C)C(=O)CC3)C2)n1 (centres undefined),0.706,17.2
NC(=O)CN1CCCN(C(=O)c2ccn(-c3ccccc3)n2)CC1,-2.4,6
CSc1ncc(C(=O)N2C[C@H]3CC[C@@H]2CN(Cc2ccccc2)C3)cn1,1.12,-17.1
CC(C)(C)c1noc(CN2CCCN(Cc3cccs3)CC2)n1,-4.01,-1.06
O=C(COCc1nc(-c2ccncc2)no1)N1CCCC1,15.3,-21.3
Cc1nn(C)c(C)c1C1CCCN1Cc1cccc(C(N)=O)c1 (centres undefined),-1.14,-1.22
CCc1n[nH]c(C2CN(CCc3cccs3)CCO2)n1 (centres undefined),-6.83,-38.7
CC(=O)N1CCN(C(=O)C(C)n2cncn2)CC1 (centres undefined),-4.44,1.67
COc1ccc2c(c1)CCCN2Cc1nc2c(cnn2C)c(=O)[nH]1,-4.23,-5.78
Cc1oc(C(=O)O)cc1S(=O)(=O)Nc1cc(Cl)ccc1F,-2.58,17.5
Cc1nccc(CN2CC[C@H](Oc3cccc(F)c3)[C@@](C)(O)C2)n1,-0.368,-25.4
Cc1ccc(CNC(=O)NCc2cccnc2N(C)C)s1,-3.67,1.79
